Out of some 340,000 compounds screened, about 6,200 (1.8%) were called active. Roughly 10% stayed inconclusive and do not appear here. Calls come from the whole dose curve; as a rule, active = well fitted activation curve with a large enough effect; inconclusive = small, poorly fitted or top-dose-only effect; inactive = no such curve, though single readings can be large or run the other way. Shown is part of a subset that was picked to be rich in actives. Entries that show only a call come without a potency.
assay: A quantitative high throughput screen for small molecules that induce DNA re-replication in SW480 colon adenocarcinoma cells.; note: nearly all actives have a fitted effect of over 55% in size; conditions: Hoechst DNA content imaging, 48 h; series mostly up to 46.1 µM
In short: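 Treated cells incubate 48 hr (37 C, 5% CO2), are stained 40 min with Hoechst, and nuclear fluorescence is enumerated; a rise in nuclei with high DNA signal marks re-replication.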
Potency is the fitted concentration of half-maximal effect.

| SMILES | Potency | re-replication activation |
| --- | --- | --- |
| O=C(O)c1ccc(NC(=O)C2CCCCC2)cc1 | inactive |  |
| COc1ccccc1NC(=O)C1=C(C)Nc2nc3ccccc3n2C1c1cccs1 (centres undefined) | 4.11 µM (active) |  |
| CNC[C@H]1Oc2c(NC(=O)C3CCCCC3)cccc2C(=O)N([C@H](C)CO)C[C@@H]1C |  | 4.46% [at 9.22 µM] (inactive) |
| COc1ccc(S(=O)(=O)N2C[C@H]3CON(C)[C@H]3C[C@H]2c2cccc(Br)c2)cc1 |  | -5.21% [at 9.22 µM] (inactive) |
| O=C(CC(O)(C(F)(F)F)C(F)(F)F)Nc1ccc(Cl)c(Cl)c1 | 14.6 µM (active) |  |
| COc1ccc(/C=N/NS(=O)(=O)c2ccc(NC(C)=O)cc2)cc1 | inactive |  |
| CN(CCc1ccccc1)C(=O)c1cccc(NC(=O)Cc2ccc([N+](=O)[O-])cc2)c1 | inactive |  |
| Cc1ccn(CCC(=O)N2c3ccccc3CC2C)n1 (centres undefined) | inactive |  |
| CCOC(=O)N1CCN(C(=O)c2ccccc2N(Cc2ccccc2)S(=O)(=O)c2ccc(OC)cc2)CC1 | 14.6 µM (active) |  |
| CC(C)Sc1nnc([C@H](Cc2ccccc2)NC(=O)OC(C)(C)C)o1 | inactive |  |
| CC(=O)Oc1ccc2c(c1)C(=O)c1ccccc1C2=O | inactive |  |
| COc1cccc(/C=N/NC(=O)c2[nH]nc3c2CCc2ccccc2-3)c1O | 3.26 µM (active) |  |
| Cc1ccc2[nH]c(=O)c(CC(=O)O)c(-c3ccccc3)c2c1 | inactive |  |
| COc1ccc(CCNC(=O)Cn2c(=O)n(CC3CCCO3)c(=O)c3ccccc32)cc1OC (centres undefined) | inactive |  |
| CCC(=O)Nc1ccc2nc(C)n(Cc3ccccc3Cl)c(=O)c2c1 | inactive |  |
| Cc1ccccc1C1CC(c2cccs2)=NN1S(C)(=O)=O (centres undefined) | inactive |  |
| O=C(c1nnc(-c2ccc(Cl)cc2)o1)C1CCCC1 | inactive |  |
| Cc1ccc(NC(=O)C2CCC(C(C)(C)C)CC2)cc1S(=O)(=O)N1CCOCC1 (centres undefined) | 14.6 µM (active) |  |
| CNC(=S)NNC(=O)c1cccn(Cc2ccccc2)c1=O | inactive |  |
| COc1ccc(C(CNC(=O)COc2ccc([N+](=O)[O-])cc2)N2CCCCC2)cc1 (centres undefined) | inactive |  |
| CCCCN(Cc1ccccc1)C(=O)C1CCN(Cc2sccc2C)CC1 | 14.6 µM (active) |  |
| COc1cc(/C=C(\C#N)c2nc3ccccc3[nH]2)ccc1O | inactive |  |
| COc1ccc(-c2cn(-c3ccc(OC)cc3)c(=S)[nH]2)cc1 | inactive |  |
| COc1ccc(C2NCCCC2c2ccccc2)cc1 (centres undefined) | inactive |  |
| Cc1noc(C)c1S(=O)(=O)N(C)C[C@H]1Oc2ccc(NC(=O)C3CC3)cc2C(=O)N([C@H](C)CO)C[C@@H]1C | inactive |  |

| SMILES | Potency | re-replication activation |
| --- | --- | --- |
| CN(C(=O)c1cccc(NC(=O)Cc2ccc([N+](=O)[O-])cc2)c1)C1CCC1 | inactive |  |
| COc1cc(NC(=O)COC(=O)c2cc(S(=O)(=O)N3CCOCC3)ccc2F)cc(OC)c1 | inactive |  |
| Cc1ccc(O)c(CNc2nc3ccccc3[nH]2)c1 | inactive |  |
| O=c1cc(-c2ccccc2)[nH]c2cc(F)ccc12 | 0.92 µM (active) |  |
| Cc1ccc(C(=O)Nc2ccn(C)n2)cc1 | 18.4 µM (active) |  |
| Cc1ccc(S(=O)(=O)NC2CCCCCC2)cc1 | inactive |  |
| O=C(c1ccc2c(c1)C(=O)N(Cc1ccncc1)C2=O)N1CCN(S(=O)(=O)c2ccc(OC(F)(F)F)cc2)CC1 | inactive |  |
| Cc1c(NS(=O)(=O)c2cccc(C(=O)Nc3ccc(SC(F)F)cc3)c2)c(=O)n(-c2ccccc2)n1C | inactive |  |
| C=CCn1c(SCC(=O)NCC2CCCO2)nc2sc(C)c(C)c2c1=O (centres undefined) | inactive |  |
| Cc1ccc(NC(=O)NC2CCCCC2)cc1S(=O)(=O)N1CCOCC1 | inactive |  |
| COc1cccc(NC(=O)CN(C)C(=O)/C=C/c2cn(-c3ccccc3)nc2-c2cccs2)c1 | inactive |  |
| O=C(Nc1ccc(NC(=O)c2ccco2)c(Cl)c1)c1cccc([N+](=O)[O-])c1 | 0.651 µM (active) |  |
| Cc1cccn2c(=O)c3cc(C(=O)NC4CCCCC4)sc3nc12 | inactive |  |
| O=C(COc1ccccc1F)Nc1nc(-c2ccccn2)cs1 | inactive |  |
| CC1=Nn2c(nnc2-c2ccccc2)SC1 | inactive |  |
| O=C(COC(=O)/C=C/c1ccc(Br)o1)Nc1cccc(S(=O)(=O)N2CCOCC2)c1 | inactive |  |
| Cc1cccc(Nc2nc(-c3ccccc3)cs2)n1 | inactive |  |
| O=C1C[C@@H]2c3c(cccc3CN1Cc1ccccc1)C[C@@H](O)[C@H]2O | inactive |  |
| COc1ccc(CCOC2OC(CO)C(OC(=O)/C=C/c3ccc(O)c(OC)c3)C(O[C@H]3O[C@@H](C)[C@H](O)[C@@H](O)[C@H]3O)C2O)cc1O (some centres undefined) | inactive |  |
| NC(=O)C1CCN(C(=O)c2cc(S(=O)(=O)N3CCN(c4ccccc4)CC3)ccc2Cl)CC1 | inactive |  |
| CN(C(=O)c1ccc(NC(=O)Cc2cccc(NC(=O)C3CCN(C(=O)c4ccccc4)CC3)c2)cc1)C1CC1 |  | -22.3% [at 9.22 µM] (inactive) |
| CCN(CC(=O)Nc1c(F)cccc1F)C(=O)Cc1cccs1 | inactive |  |
| COc1ccc(/C=C/C(=O)Nc2ccc(C34CC5CC(CC(O)(C5)C3)C4)cc2)cc1OC | 18.4 µM (active) |  |
| COc1ccccc1-c1nc(SC)n[nH]1 | inactive |  |
| Oc1ccc(Cl)c2c1CCC2 | inactive |  |

| SMILES | Potency | re-replication activation |
| --- | --- | --- |
| CCOC(=O)c1c(S(=O)(=O)Nc2ccc(CN3CCC(C)CC3)cc2)c(C)n(C)c1C | inactive |  |
| C[C@H](CO)N1C[C@H](C)[C@H](CN(C)CC2CC2)Oc2ccc(NC(=O)CCN3CCOCC3)cc2C1=O | inactive |  |
| COC(=O)c1c(NC(C)=O)sc(C(=O)Nc2ccccc2OC)c1C | inactive |  |
| COc1ccc(N2C(=O)/C(=C\c3ccco3)N=C2SCC(N)=O)cc1Cl | 18.4 µM (active) |  |
| COc1cc(OC)cc(C(=O)NC(C(=O)N2CCC2)C(C)C)c1 (centres undefined) | inactive |  |
| CC1(C)C(=O)CCC2(C)C1=CCC1C2C(=O)CC2(C)C1CCC2(O)C(=O)CO (centres undefined) | inactive |  |
| COc1cccc(CNC(=O)C(=O)NCCC2CCCCN2S(=O)(=O)c2ccc(C)cc2)c1 (centres undefined) | 15.8 µM (active) |  |
| O=[N+]([O-])c1ccccc1NCc1ccc(Cl)cc1 | inactive |  |
| O=C(Cn1cnc2ccccc2c1=O)NNC(=O)c1ccccc1F | inactive |  |
| Cc1cc(=O)oc2cc(OCC3CC(c4ccccc4Cl)=NO3)ccc12 (centres undefined) | 3.66 µM (active) |  |
| Cc1ccc(/C=C/C(=O)Nc2ccc([N+](=O)[O-])c(NC(=O)/C=C/c3ccc(C)o3)c2)o1 | inactive |  |
| Cc1cc(C(=O)Nc2ccccc2N2CCOCC2)c2ccccc2n1 | inactive |  |
| O=C(OCCOc1ccccc1Cl)c1cc(S(=O)(=O)N2CCCCC2)ccc1N1CCOCC1 | inactive |  |
| COc1ccc(C(=O)NCC(=O)N/N=C/c2ccc([N+](=O)[O-])o2)cc1OC | 11.6 µM (active) |  |
| COC(=O)[C@]1(Cc2ccccc2)N[C@H](CN(C)S(=O)(=O)c2ccc(OC(F)(F)F)cc2)[C@@H]2C(=O)N(Cc3ccccc3)C(=O)[C@@H]21 | inactive |  |
| Cc1ccc(SC(CC(=O)c2ccc(C(C)(C)C)cc2)C(=O)O)cc1 (centres undefined) | 20.6 µM (active) |  |
| O=C(Nc1ccc(O)cc1)c1ccccc1O | inactive |  |
| Cc1ccc(C(=O)NCC(c2cccs2)N(C)C)cc1S(=O)(=O)N1CCOCC1 (centres undefined) | inactive |  |
| CCOC(=O)C1=CN(Cc2ccc(Br)cc2)S(=O)(=O)NC1C (centres undefined) | inactive |  |
| O=C(NCCC(=O)N1O[C@@H]2C=C[C@H]1C2)OCC1c2ccccc2-c2ccccc21 | inactive |  |
| COc1ccc(C(CNC(=O)COc2ccccc2OC)N2CCCCC2)cc1 (centres undefined) | inactive |  |
| CC(C)(C)c1cc(C(=O)NN)n(Cc2ccc(Cl)cc2Cl)n1 | 11.6 µM (active) |  |
| COc1cc(OC)cc(-c2cc3ccc(F)cc3cn2)c1 | inactive |  |
| N#Cc1c(C(F)(F)F)cc(-c2ccc(Cl)cc2)nc1SCC(=O)O | inactive |  |
| COc1ccc(CC(=O)NC(C)c2ccc(Cl)c(Cl)c2)cc1S(=O)(=O)N1CCOCC1 (centres undefined) | inactive |  |

| SMILES | Potency | re-replication activation |
| --- | --- | --- |
| COCc1cc(C)nc2sc(C(=O)NC3CCCCC3)c(N)c12 | inactive |  |
| CC(=O)Nc1ccc(NC(=O)C(C)OC(=O)c2ccccc2C(=O)c2ccc(Cl)c([N+](=O)[O-])c2)cc1 (centres undefined) | 16.4 µM (active) |  |
| COc1cccc(C(=O)NC(=O)Nc2nc(C)cc(C(F)(F)F)n2)c1 | inactive |  |
| CCOc1ccc(N(C(=O)c2snc(C(N)=O)c2N)C(C(=O)NCC2CCCO2)c2c[nH]c3ccccc23)cc1 (centres undefined) | inactive |  |
| Cc1ccnc(NC(=O)c2ccco2)n1 | inactive |  |
| Cc1ccc(NC(=O)COC(=O)C2CC2)cc1S(=O)(=O)N1CCOCC1 | inactive |  |
| CCOc1ccc(N/C=C/C(=O)c2cc(OC)c(OC)c(OC)c2)cc1 | 0.58 µM (active) |  |
| CC(C)Cn1cnc2c(SCc3ccc(Cl)cc3)nc(N)nc21 | inactive |  |
| CC(C)(C)S(=O)(=O)N1Cc2cc(CO)cc(CCO)c2[C@H]1CCO | inactive |  |
| COc1ccc(C(CNC(=O)c2cccc(S(=O)(=O)Nc3ccc(Br)cc3)c2)N(C)C)cc1 (centres undefined) | inactive |  |
| Cc1cc(C)nc(SCC(=O)N(C)C)n1 | inactive |  |
| CN(c1ccccc1)S(=O)(=O)c1ccc(C(=O)N2CCN(c3ccccc3Cl)CC2)cc1 | inactive |  |
| Cc1cc(C(=O)CCC(=O)NNC(=O)c2ccccc2O)c(C)s1 | inactive |  |
| Cc1cc(NC(=O)c2cc3ccccc3o2)no1 | inactive |  |
| O=C1CC(c2ccccc2)C(c2ccccc2)=NN1 (centres undefined) | inactive |  |
| CC1CCN(C2=NC(=O)/C(=C/c3ccc(O)cc3)S2)CC1 | inactive |  |
| C[C@H](CO)N1C[C@H](C)[C@@H](CN(C)Cc2ccc(-c3ccccc3)cc2)Oc2ccc(NC(=O)Cn3cnnn3)cc2C1=O | inactive |  |
| CC(C)c1nc2ccc(C(=O)O)cc2[nH]1 | inactive |  |
| COc1ccc(CCNC(=O)C(=O)NCC2CCCN2S(=O)(=O)c2cccs2)cc1OC (centres undefined) | inactive |  |
| CCOC(=O)c1ccccc1NC(=O)CSc1nc2c(sc(=S)n2CC)c(=O)[nH]1 | inactive |  |
| Cc1nc2ccc(N)nc2nc1C | inactive |  |
| COC(=O)C1CCN(C(=O)COC(=O)c2cc(S(=O)(=O)N3CCOCC3)ccc2C)CC1 | inactive |  |
| CC[C@]12c3[nH]c4ccc(OC)cc4c3CCN1C(=O)C(CC(=O)NCCN1CCOCC1)C[C@@H]2C(=O)N1CCN(C(=O)C2CC2)CC1 (some centres undefined) | inactive |  |
| CN1CCOC1c1ccc(C2OCCN2C)cc1 (centres undefined) | inactive |  |
